In the library only some 10% were active in any assay of this set; here they are far more common.
Six1-Eya2 inh – qHTS Assay for Inhibitors of the Six1/Eya2 Interaction. Homeobox protein SIX1 (Homo sapiens) + Protein phosphatase EYA2 (Homo sapiens), …. AlphaScreen GST-Six1/His-Eya2 binding, biochemical; stronger effect = lower value. activity change, % (concentration not given with the values). 360,000 tested, 0.56% active. AID 651725, 2012; in the data active = activity change below about -65%; inconclusive = mostly about -30% to -63%; also: % is scaled to controls: 0 for no effect and ±100 for the full control effect
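Compounds are tested against tagged Six1 and Eya2 proteins bridged by glutathione donor and nickel acceptor beads; after a one-hour incubation at 37 °C without light, AlphaScreen emission is recorded.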
HP1b chromo inh – HTS for Inhibitors of HP1-beta Chromodomain Interactions with Methylated Histone Tails; Potency, µM (series often up to 114 µM), for inactives: at the top dose activity change, negative = inhibition, hits mostly inhibitors; AlphaScreen HP1-beta / biotin-H3K9me3 peptide binding; AID 540317, 2011; 390,000 tested, 0.56% active; Chromobox protein homolog 1 (Homo sapiens), P83916; also: potency is read from the fitted curve at half-maximal effect; nearly all actives have a fitted effect of over 70% in size
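HP1-beta protein (50 nM final) preincubated 30 min at room temperature with biotinylated H3(1-18)K9me3 peptide (50 nM) in PBS pH 7.4, 0.01% Tween-20, then compound added for 30 min. AlphaScreen streptavidin donor/nickel chelate acceptor beads (10 ug/mL final), 30 min dark, luminescence read.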
JMJD2A Tudor – qHTS Assay for Inhibitors of JMJD2A-Tudor Domain; AlphaScreen JMJD2A-Tudor / H3K4me3 peptide binding; Potency, µM (highest dose often 114 µM), for the others: at the top dose activity change, negative = inhibition, usual class: inhibitors; 390,000 tested, 4.4% active; Lysine-specific demethylase 4A (Homo sapiens), O75164; also: potency is read from the fitted curve at half-maximal effect; % is scaled to controls: 0 for no effect and ±100 for the full control effect; nearly all actives have a fitted effect of over 50% in size
BAZ2B inh – qHTS Assay for Inhibitors of BAZ2B | AlphaScreen BAZ2B-H3K14Ac peptide displacement | Potency, µM (top dose mostly 114 µM), inactives show at the highest dose activity change, negative = inhibition, actives largely listed as inhibitors | 360,000 tested, 4.4% active; also: potency is read from the fitted curve at half-maximal effect; % is scaled to controls: 0 for no effect and ±100 for the full control effect; nearly all actives have a fitted effect of over 60% in size
Target sequence (Q9UIF8 whole entry, looked up): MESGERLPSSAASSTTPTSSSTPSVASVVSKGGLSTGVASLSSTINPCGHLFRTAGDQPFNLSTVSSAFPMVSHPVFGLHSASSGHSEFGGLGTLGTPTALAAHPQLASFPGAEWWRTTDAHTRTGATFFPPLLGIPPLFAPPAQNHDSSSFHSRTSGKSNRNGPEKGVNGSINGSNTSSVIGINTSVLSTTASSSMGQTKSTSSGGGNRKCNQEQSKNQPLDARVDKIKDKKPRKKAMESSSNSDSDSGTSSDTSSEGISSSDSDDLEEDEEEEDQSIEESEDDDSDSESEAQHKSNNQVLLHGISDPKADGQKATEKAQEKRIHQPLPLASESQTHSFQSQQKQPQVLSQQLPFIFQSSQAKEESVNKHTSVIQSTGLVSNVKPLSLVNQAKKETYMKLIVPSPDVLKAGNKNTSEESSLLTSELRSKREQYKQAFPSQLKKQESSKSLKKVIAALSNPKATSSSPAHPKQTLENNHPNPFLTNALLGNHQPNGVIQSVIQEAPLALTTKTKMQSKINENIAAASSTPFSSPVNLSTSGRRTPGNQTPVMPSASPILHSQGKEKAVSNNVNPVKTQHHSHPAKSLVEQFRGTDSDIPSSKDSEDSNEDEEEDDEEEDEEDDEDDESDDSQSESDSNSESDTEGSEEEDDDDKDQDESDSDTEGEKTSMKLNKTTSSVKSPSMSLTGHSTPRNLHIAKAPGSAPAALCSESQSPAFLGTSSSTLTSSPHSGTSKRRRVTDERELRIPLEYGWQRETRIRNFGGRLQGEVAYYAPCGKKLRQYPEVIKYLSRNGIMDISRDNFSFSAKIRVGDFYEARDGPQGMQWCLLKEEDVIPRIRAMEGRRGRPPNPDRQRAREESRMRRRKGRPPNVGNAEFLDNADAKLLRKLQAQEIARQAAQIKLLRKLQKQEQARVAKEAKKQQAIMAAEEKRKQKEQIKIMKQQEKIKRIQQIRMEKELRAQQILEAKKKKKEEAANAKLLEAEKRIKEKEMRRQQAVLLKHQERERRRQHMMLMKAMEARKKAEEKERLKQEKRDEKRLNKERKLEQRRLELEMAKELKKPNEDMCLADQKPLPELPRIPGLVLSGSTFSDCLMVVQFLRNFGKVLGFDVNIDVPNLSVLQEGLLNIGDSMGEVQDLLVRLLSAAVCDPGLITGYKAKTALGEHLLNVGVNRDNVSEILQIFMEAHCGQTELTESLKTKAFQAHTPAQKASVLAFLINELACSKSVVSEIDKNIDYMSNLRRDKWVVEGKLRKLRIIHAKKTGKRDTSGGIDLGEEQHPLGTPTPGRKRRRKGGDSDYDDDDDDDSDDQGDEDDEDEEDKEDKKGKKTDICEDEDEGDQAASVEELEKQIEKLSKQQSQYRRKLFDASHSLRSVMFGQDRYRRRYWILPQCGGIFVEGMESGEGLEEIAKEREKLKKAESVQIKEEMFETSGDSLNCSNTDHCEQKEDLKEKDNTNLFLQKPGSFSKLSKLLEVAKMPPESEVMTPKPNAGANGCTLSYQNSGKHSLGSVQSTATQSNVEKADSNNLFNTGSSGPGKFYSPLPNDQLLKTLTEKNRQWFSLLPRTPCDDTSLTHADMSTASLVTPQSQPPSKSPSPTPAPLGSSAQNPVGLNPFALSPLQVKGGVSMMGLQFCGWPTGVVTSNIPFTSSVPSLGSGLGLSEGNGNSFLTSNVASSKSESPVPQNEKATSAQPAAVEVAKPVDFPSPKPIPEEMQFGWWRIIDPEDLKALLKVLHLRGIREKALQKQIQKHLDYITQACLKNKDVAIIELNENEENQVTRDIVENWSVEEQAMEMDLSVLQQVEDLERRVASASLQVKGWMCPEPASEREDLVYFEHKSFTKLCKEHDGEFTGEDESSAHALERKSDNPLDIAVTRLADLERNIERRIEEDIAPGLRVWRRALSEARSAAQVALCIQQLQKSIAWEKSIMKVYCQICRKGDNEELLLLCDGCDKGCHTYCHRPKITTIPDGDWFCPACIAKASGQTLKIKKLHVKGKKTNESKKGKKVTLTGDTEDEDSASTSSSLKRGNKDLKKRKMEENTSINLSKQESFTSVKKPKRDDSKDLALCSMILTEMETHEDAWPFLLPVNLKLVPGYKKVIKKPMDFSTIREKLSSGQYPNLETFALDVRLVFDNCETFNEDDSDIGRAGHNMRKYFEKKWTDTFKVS
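BAZ2B (50 nM) with biotin-H3(5-23)K14Ac peptide (50 nM) in PBS pH 7.4, 0.01% Tween-20, preformed 30 min, then compound 30 min at room temperature; top concentration 110uM. AlphaScreen streptavidin donor/nickel chelate acceptor beads (10 ug/mL final), 20 min dark, signal read.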
CtBP-E1A blk – qHTS Assay for Inhibitors of the CtBP/E1A Interaction | AlphaScreen GST-E1A/His-CtBP binding, 1536-well; stronger effect = lower value | CtBP / adenovirus E1A interaction (AlphaScreen) | activity change, % (concentration not given with the values) | AID 651724, 2012 | 340,000 tested, 0.49% active; in the data active = activity change below about -65%; inconclusive = mostly about -30% to -63%; also: % is scaled to controls: 0 for no effect and ±100 for the full control effect
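Homogeneous bead-based format: GST-tagged E1A captured on glutathione donor beads, His-tagged CtBP on nickel acceptor beads; compounds precede bead addition by 2 h at 37 °C.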
G9a block – qHTS Assay for Inhibitors of Histone Lysine Methyltransferase G9a. 350,000 tested, 8.8% active. Potency, µM (top dose mostly 102 µM), for the others: at the highest dose activity, negative = inhibition, hits mostly inhibitors. G9a H3K9 monomethylation, AlphaScreen, 2 h. AID 504332, 2011. Histone-lysine N-methyltransferase EHMT2 (Homo sapiens), Q96KQ7; also: potency is read from the fitted curve at half-maximal effect; % is scaled to controls: 0 for no effect and ±100 for the full control effect; nearly all actives have a fitted effect of over 75% in size
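Enzyme 20 nM + cpd, 15 min RT; add b-H3K9 pep 500 nM / SAM 20 uM; 2 h RT; anti-H3K9me1 Ab 0.5 ug/mL + SA donor / anti-rabbit acceptor beads 20 ug/mL each, 10 min; AlphaScreen read.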
The depositor's hits bear a star; ? = inconclusive; / = not tested or not shown; ! = not active in a repeat; [ ] = remark or other dose. Unless noted, calls follow the shape of the dose curve; as a rule, active = well fitted inhibition curve with a large enough effect; inconclusive = small, poorly fitted or top-dose-only effect; inactive = no such curve, though single readings can be large or run the other way.

SMILES	Six1-Eya2 inh	HP1b chromo inh	JMJD2A Tudor	BAZ2B inh	CtBP-E1A blk	G9a block
COc1ccc(Cl)cc1NC(=O)CSC1=Nc2ccccc2C2=NC(CCC(=O)NCc3ccco3)C(=O)N12 (stereo not drawn)	/	6%	-17%	-2%	/	-3%[59 µM]
Cc1cc(C(=O)COc2ccccc2C(N)=O)c(C)n1C	-14	15%	-15%	/	10	-20%
COc1ccc(NC(=O)CSc2ccc(-c3ccco3)nn2)cc1	-5	4%	-29%	-37%	3	/
COc1cc(/C=C2/C(C)=C(C#N)c3nc(N)c(C#N)c(C)c32)ccc1OCC(=O)O	?	-24%	-5%[11.4 µM]	45µM*	/	/
O=C(Nc1nnc(S(=O)(=O)N2CCCCCC2)s1)c1ccccc1Br	-10	40%	13µM*!	14µM*!	2	10µM*
Cc1nn(-c2ccccc2)c2c1cc1c(=O)[nH]c(=O)nc-1n2-c1cccc(Cl)c1	/	9%	-28%	/	/	?
Cc1ccc(CNc2ccc(N3CCOCC3)c(Cl)c2)cc1	-29	?	?	40µM*	-14	/
COc1ccc(OC)c(NC(=S)N(CCc2c(C)[nH]c3ccccc23)Cc2cccs2)c1	?	8%	?	?	-21	56µM*
Cc1oncc1C(=O)NC(C)C	4	38%	6%	4%	1	45µM*
CC(C)C(NCc1c(Cl)cccc1Cl)C(=O)O (stereo not drawn)	5	16%	-18%	-1%	19	79µM*
CN(C)CCN1C(=O)c2ccccc2N(C)c2ccccc21	/	/	/	/	/	25%[59 µM]
O=C1CSC2(CCN(CCCN3c4ccccc4Sc4ccc(Cl)cc43)CC2)N1	/	/	/	/	/	18µM*
COc1ccc(C)cc1NC(=O)c1c(C(=O)Nc2cccc(C)c2C)sc2nc(C)cc(=O)n12	/	-1%	-13%	0%	/	-11%[59 µM]
CCOc1ccc(N2CC(NC(=O)C3CCCCC3)CC2=O)cc1 (stereo not drawn)	/	26%	-9%	3%	/	8%[59 µM]
Cc1ccc(-c2nnn(CC(=O)N(CCO)C(C(=O)NC3CCCCC3)c3ccncc3)n2)o1 (stereo not drawn)	-4	?	-12%[11.4 µM]	-11%	/	45µM*
COc1ccc(C2=NS(=O)(=O)N(C)C(C(=O)Nc3ccc(C)cc3)=C2)cc1	-21	-3%	-20%	?	-1	?
CC(C)c1ccc2oc(-c3cccc(NC(=O)c4ccc5c(c4)OCCO5)c3)nc2c1	/	23%	2%	6%	/	2%[59 µM]
CC(=O)c1ccc(NC(=O)CN(C)S(=O)(=O)c2cc3c(cc2C)NC(=O)CO3)cc1	/	36%	-6%	4%	/	-4%[59 µM]
COc1ccc(-c2cc(C(=O)N(C)CC(=O)Nc3cccc(F)c3)c3ccccc3n2)cc1OC	-2	/	/	/	0	/
COc1ccc(C)cc1NC(=O)CSc1nc(=O)n(Cc2ccco2)c2c1CCC2	/	10%	-25%	-36%	/	-45%[59 µM]
COc1cccc(C2CC(=O)Nc3c2c(=O)[nH]c2ncnn32)c1 (stereo not drawn)	2	25%	35µM*	-4%	-2	1%
CCN(CC)c1ccc(C2C(C(=O)OCCOC)=C(C)NC3=C2C(=O)CCC3)cc1 (stereo not drawn)	-1	46%	-35%	-9%	3	4.5µM*
CCCOc1ccc(S(=O)(=O)N2CCOCC2)cc1[N+](=O)[O-]	5	-7%	89µM*	-15%	2	0%[59 µM]
CNC(=O)/C(C#N)=C/c1c(N2CCN(c3ccccc3)CC2)nc2c(C)cccn2c1=O	-22	-16%	-14%	-2%	-20	20%[2.33 µM]
CCOC(=O)c1c(NC(N)=O)sc(C)c1C	-1	43%	-13%	-10%	2	2%[59 µM]
SMILES	Six1-Eya2 inh	HP1b chromo inh	JMJD2A Tudor	BAZ2B inh	CtBP-E1A blk	G9a block
CC(=O)CCc1ccc(OCCCCN2CCC(Cc3ccccc3)CC2)cc1	-2	?	3.5µM*	50µM*	13	10µM*
O=c1[nH]cc(C#Cc2ccccc2)c2ncncc12	/	28%	-15%	/	/	/
COc1cc(SC#N)ccc1N=Cc1c(C)[nH]n(-c2cccc3ccccc23)c1=O	?	4%	-28%	1%	?	?
Brc1ccc(C=Nc2ccc(Nc3ccccc3)cc2)s1	?	?	28µM*	40µM*	-14	8.9µM*
COc1ccc(-c2nc(CS(=O)CC(=O)NC3CCCCC3)c(C)o2)cc1OC (stereo not drawn)	-1	39%	-5%	-15%	-12	?
Cc1cccc(C)c1OCc1n[nH]c(=S)o1	10	42%	-28%	-3%	0	2.2µM*
Cc1sc2ncn(CC(=O)N3CCN(c4ccc(F)cc4)CC3)c(=O)c2c1S(=O)(=O)N1CCCCC1	/	12%	-14%	-15%	/	-2%[59 µM]
COc1cc2c(cc1NC(=O)c1ccccc1C)n(C)c(=O)n2C	/	15%	-22%	50µM*	/	-10%[59 µM]
COc1cc(-c2cc(OC)c3c(C)oc(C)c3c(=O)c2)ccc1OC(=O)c1cccc(Cl)c1	/	2%	?	79µM*	/	-53%[59 µM]
CCn1c2ccccc2c2nnc(SC3CCOC3=O)nc21 (stereo not drawn)	/	83%	-6%	/	/	/
COc1ccc(NC(=O)c2ccc3c(c2)NC(=O)CS3)cc1	-3	12%	56µM*	9%	14	?
Cc1ccc(OCCOCCNC(C)C)c(Br)c1	4	?	10µM*	56µM*	3	/
COc1ccc(OC)c(C2=NS(=O)(=O)N(C)C(C(=O)Nc3cccc(C(C)=O)c3)=C2)c1	-8	-11%	16µM*	?	-11	45µM*
